Drawing on PubChem BioAssay (EPA / NIEHS), this text covers outcome and AC50 for 17 compounds.

SMILES strings stand for the structures. Results filed as inconclusive are left out. Activity calls are given as the source filed them. How the source made its calls: active means hit-call score of the fitted dose curve at least 0.9, where 1 is the maximum; inconclusive means response in the unintended direction; inactive means score below 0.9.

Chain of Estrogen receptor beta (Homo sapiens) (Q92731 whole entry, looked up, the tested form may be a part): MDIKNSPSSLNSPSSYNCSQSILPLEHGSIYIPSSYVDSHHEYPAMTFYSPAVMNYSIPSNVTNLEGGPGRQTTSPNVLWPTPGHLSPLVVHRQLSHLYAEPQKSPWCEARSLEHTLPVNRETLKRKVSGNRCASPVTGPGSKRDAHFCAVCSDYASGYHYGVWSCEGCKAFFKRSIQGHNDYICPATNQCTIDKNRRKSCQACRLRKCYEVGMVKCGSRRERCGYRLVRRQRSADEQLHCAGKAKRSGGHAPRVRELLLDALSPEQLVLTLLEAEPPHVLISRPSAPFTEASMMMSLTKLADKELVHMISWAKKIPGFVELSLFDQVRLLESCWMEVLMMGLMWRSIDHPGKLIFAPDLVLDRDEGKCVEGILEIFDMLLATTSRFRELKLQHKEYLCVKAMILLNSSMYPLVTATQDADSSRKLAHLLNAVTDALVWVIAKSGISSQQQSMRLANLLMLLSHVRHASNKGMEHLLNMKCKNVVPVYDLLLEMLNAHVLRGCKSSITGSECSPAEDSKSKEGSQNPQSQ

The target of the first assay is Androgen Receptor/SRC-1 Co-activator, AR (gene 367) (UniProt P10275). As to the kind of experiment: OT_AR_ARSRC1_0960: Odyssey Thera (OT) 16-hour HEK293T Protein-Complementation Assay for Androgen Receptor/SRC-1 Co-activator (AID 2283353).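 Further: actives raise the signal above DMSO so potency reflects increased AR and SRC-1 complex.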 The gist of the method: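 Sixteen-hour cell assay: Venus halves fused to AR and SRC-1 in HEK293T report binding. Images at 488/635 nm give an N/C ratio in the 488 nm channel over ≥400 cells, analysed as signal increase over DMSO.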
Chain of Androgen Receptor/SRC-1 Co-activator, AR (gene 367) (P10275 whole entry, looked up, the tested form may be a part): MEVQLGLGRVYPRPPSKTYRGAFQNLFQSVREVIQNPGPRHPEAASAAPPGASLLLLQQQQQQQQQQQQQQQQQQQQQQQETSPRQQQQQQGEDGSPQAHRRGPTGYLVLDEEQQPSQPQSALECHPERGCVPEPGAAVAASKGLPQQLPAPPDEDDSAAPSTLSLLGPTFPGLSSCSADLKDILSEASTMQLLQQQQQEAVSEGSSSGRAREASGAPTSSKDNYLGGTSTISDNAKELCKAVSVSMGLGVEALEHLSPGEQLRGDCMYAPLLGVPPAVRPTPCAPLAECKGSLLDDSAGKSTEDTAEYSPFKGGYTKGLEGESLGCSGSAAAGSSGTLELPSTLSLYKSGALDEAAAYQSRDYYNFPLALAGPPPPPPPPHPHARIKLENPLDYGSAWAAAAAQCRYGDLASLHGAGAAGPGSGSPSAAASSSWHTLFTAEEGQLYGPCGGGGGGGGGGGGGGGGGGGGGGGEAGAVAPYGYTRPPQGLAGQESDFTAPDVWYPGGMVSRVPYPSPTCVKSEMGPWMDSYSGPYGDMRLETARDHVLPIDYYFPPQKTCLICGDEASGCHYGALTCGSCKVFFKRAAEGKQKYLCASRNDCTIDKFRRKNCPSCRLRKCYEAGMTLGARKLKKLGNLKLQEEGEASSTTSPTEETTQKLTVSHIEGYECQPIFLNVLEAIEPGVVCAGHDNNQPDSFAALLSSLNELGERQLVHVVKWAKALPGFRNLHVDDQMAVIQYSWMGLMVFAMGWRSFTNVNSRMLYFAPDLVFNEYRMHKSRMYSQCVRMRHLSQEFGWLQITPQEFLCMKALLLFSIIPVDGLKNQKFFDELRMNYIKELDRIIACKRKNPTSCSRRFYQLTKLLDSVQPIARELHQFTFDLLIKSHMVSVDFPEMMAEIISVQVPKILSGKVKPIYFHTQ
Turning to `CN(C)Cc1ccccc1O`, the result was inactive.
In the case of `CNC(=S)NC`, the compound was called inactive.
In the case of `[Co]`, the call was inactive.
Still for that read-out and setting: with `CCCCCCC(C)OC(=O)CCCCC(=O)OC(C)CCCCCC` (stereo unspecified) the entry was “inactive”.
`CCCCCCOC(=O)c1ccccc1O`: the outcome was inactive.

For a further assay the target is unchanged. Kind of assay: OT_AR_ARSRC1_0480: Odyssey Thera (OT) 8-hour HEK293T Protein-Complementation Assay for Androgen Receptor/SRC-1 Co-activator (AID 2283354).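 Further: hits raise the complementation signal above DMSO so AC50 marks enhancers.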 The gist of the method: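 Split-Venus PCA, stable HEK293T, AR/SRC-1 fusions; 8 h exposure. Readout: 488nm N/C fluorescence ratio, ≥400 cells/image; fitted upward vs DMSO baseline.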
As to `CN(C)Cc1ccccc1O`, the compound was classed as inactive.
On the same count and under the same terms, to `CNC(=S)NC` belongs “inactive”; to `[Co]`, “inactive”.
Same read-out and setting: with `CCCCCCC(C)OC(=O)CCCCC(=O)OC(C)CCCCCC` (stereo unspecified) the entry was “inactive”; with `CCCCCCOC(=O)c1ccccc1O`, “inactive”.

A further assay deals with Estrogen receptor (Homo sapiens) + Estrogen receptor beta (Homo sapiens) (UniProt P03372+Q92731). Kind of assay: OT_ER_ERaERb_1440: Odyssey Thera (OT) 24-hour HEK293T Protein-Complementation Assay for Estrogen Receptor-alpha/-beta Homodimer (AID 2283356).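 Further: heteromer of ER alpha and ER beta binding domains; hits raise reporter fluorescence and both agonists and antagonists give an increase.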 Summed up: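 Heterodimerisation of ERα (aa 310-547) and ERβ (aa 263-489) ligand binding domains was tracked as fluorescence gain in stably transfected HEK293T cells following 24 h dosing, normalised to DMSO controls.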
Chain of Estrogen receptor (Homo sapiens) + Estrogen receptor beta (Homo sapiens) (P03372 whole entry, looked up, the tested form may be a part): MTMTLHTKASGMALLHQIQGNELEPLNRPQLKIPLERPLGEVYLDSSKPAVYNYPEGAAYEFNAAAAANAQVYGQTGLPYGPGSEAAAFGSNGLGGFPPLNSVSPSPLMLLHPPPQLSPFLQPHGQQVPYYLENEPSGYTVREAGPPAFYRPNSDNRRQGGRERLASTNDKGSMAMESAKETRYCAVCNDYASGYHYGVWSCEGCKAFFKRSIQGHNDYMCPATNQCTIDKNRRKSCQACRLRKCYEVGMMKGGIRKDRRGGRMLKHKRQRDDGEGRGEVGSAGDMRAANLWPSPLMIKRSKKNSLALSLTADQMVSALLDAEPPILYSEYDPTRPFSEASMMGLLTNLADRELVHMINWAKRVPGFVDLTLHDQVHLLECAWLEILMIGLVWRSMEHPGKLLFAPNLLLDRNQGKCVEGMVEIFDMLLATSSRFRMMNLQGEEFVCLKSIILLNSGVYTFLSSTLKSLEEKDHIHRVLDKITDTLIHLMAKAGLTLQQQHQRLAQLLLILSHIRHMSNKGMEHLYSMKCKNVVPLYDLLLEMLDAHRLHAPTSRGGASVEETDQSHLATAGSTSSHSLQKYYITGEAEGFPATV
Chain of Estrogen receptor (Homo sapiens) + Estrogen receptor beta (Homo sapiens) (Q92731 whole entry, looked up, the tested form may be a part): as the sequence (Q92731 whole entry, looked up, the tested form may be a part) above
For the compound `O=C(OCCOCCOCCOC(=O)c1ccccc1)c1ccccc1`, the result was inactive.
A word on the AC50: it is the concentration at which the activity in the assay is half-maximal. Take `CC(Cc1ccc(O)c(O)c1)C(C)Cc1ccc(O)c(O)c1` (stereo unspecified): the half-maximal activity concentration (AC50) is 11.9 µM (active).
With `Cc1cc(C)cc(O)c1`, the outcome was inactive.
Same read-out and setting: with `CCN(Cc1cccc(S(=O)(=O)O)c1)c1ccc(C(=C2C=CC(=[N+](CC)Cc3cccc(S(=O)(=O)O)c3)C=C2)c2ccc(O)cc2S(=O)(=O)[O-])cc1` the entry was “inactive”.
On to `C(=C(c1ccccc1)c1ccccc1)c1ccccc1`, for which the concentration at half-maximal activity (AC50) is 29.3 µM (active).
For the compound `CC(CCl)OP(=O)(OC(C)CCl)OC(C)CCl` (stereo unspecified), the outcome was inactive.
Still for that read-out and setting: to `C1COCCN1` belongs “inactive”; to `CN(C)Cc1ccccc1O`, “inactive”.
Take `CCCCOc1ccc(N)cc1`: the AC50 was 68.7 µM (active).
`CC/C=C\CCOC(C)=O`: the result was inactive.
On the same count and under the same terms, with `[Co]` the entry was “inactive”.
Turning to `Cc1ccc(S(=O)(=O)NCl)cc1`, the result was inactive.
Still for that read-out and setting: to `CCCCCCC(C)OC(=O)CCCCC(=O)OC(C)CCCCCC` (stereo unspecified) belongs “inactive”; to `CCCCCCOC(=O)c1ccccc1O`, “inactive”.
With `COC(=O)C1CCC(C(=O)OC)CC1` (stereo unspecified), the result was inactive.
Consider `CCCCCCOC(=O)c1ccccc1`, for which the result was inactive.

In a further assay the target is Estrogen receptor beta (Homo sapiens) (UniProt Q92731). As to the kind of experiment: OT_ER_ERbERb_0480: Odyssey Thera (OT) 8-hour HEK293T Protein-Complementation Assay for Estrogen Receptor-beta/-beta Homodimer (AID 2283357).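 Further: active means signal gain over DMSO baseline.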 Summed up:
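Homodimerization of ER-beta LBD measured by protein-fragment complementation in HEK293T; 8 h dosing; fixed, Draq5 counterstain; fluorescence intensity gain over DMSO baseline, positive fitting direction; laser scanning cytometry.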
Regarding `CC(Cc1ccc(O)c(O)c1)C(C)Cc1ccc(O)c(O)c1` (stereo unspecified), the AC50 is 11.9 µM (active).
As for `Cc1cc(C)cc(O)c1`, the outcome was inactive.
Still for that read-out and setting: with `CCN(Cc1cccc(S(=O)(=O)O)c1)c1ccc(C(=C2C=CC(=[N+](CC)Cc3cccc(S(=O)(=O)O)c3)C=C2)c2ccc(O)cc2S(=O)(=O)[O-])cc1` the entry was “inactive”.
In the case of `C(=C(c1ccccc1)c1ccccc1)c1ccccc1`, the half-maximal activity concentration (AC50) was 1.49 µM (active).
Take `CC(CCl)OP(=O)(OC(C)CCl)OC(C)CCl` (stereo unspecified): the call was inactive.
As to `C1COCCN1`, the call was inactive.
Same read-out and setting: to `CN(C)Cc1ccccc1O` belongs “inactive”.
The same measure, in the same setting: to `CCCCOc1ccc(N)cc1` belongs “inactive”; to `CC/C=C\CCOC(C)=O`, “inactive”; to `[Co]`, “inactive”.
For `Cc1ccc(S(=O)(=O)NCl)cc1`, the outcome was inactive.
The same measure, in the same setting: with `CCCCCCC(C)OC(=O)CCCCC(=O)OC(C)CCCCCC` (stereo unspecified) the entry was “inactive”; with `CCCCCCOC(=O)c1ccccc1O`, “inactive”.
For `COC(=O)C1CCC(C(=O)OC)CC1` (stereo unspecified), the outcome was inactive.
The same measure, in the same setting: with `CCCCCCOC(=O)c1ccccc1` the entry was “inactive”.
